Results as given in PubChem BioAssay (NCI).
The panel holds about 83,000 compounds, 20% with a hit somewhere; the sample as a whole holds those more often.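 How to read the values: 0–100, growth inhibition (40 = 60% inhibited); 0, no net growth; -100 to 0, cell death (-40 = 40% of starting cells died; -100 = all dead).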 Calls of active or inactive are those of the source. Rule for the calls: active = growth percent below 10; inactive = the rest.

Test system: MDA-MB-468 breast
Experiment: NCI-60 one-dose screen, 48 h (100 = growth as untreated, 0 = no growth, -100 = all killed)
Conditions: 10 µM unless noted

Compound	growth
c1ccc(-c2nnc(Nc3nnc(-c4ccccc4)s3)s2)cc1	107% (inactive)
Cc1c(O)c(O)cc2c3c(oc12)CC(c1ccc2c(c1)OCO2)CC3=O (stereo not given)	93.2% (inactive)
CS(=O)(=O)c1nnc(-c2ccccc2)s1	-8.46% (active)
O=C(CN1CCCCCC1)Nc1nc2ccc(NCc3ccc(Cl)cc3)cc2s1	85.2% (inactive)
COc1cc(OC)c(/C=C/C(=O)c2c(OC)cc(OC)cc2OC)c(OC)c1	14% (inactive)
COc1ccc(C2=NOC(CC(=O)N(CCO)CCO)C2)cc1OC1CCCC1 (stereo not given)	90.2% (inactive)
CC(C)OC(=O)N1CCOCC1	97.2% (inactive)
CCOC(=O)c1c(C)[nH]c2ccc(O)cc12	102% (inactive)
Cn1nc(-c2ccc(Cl)cc2)nc2c(=O)n(C)c(=O)nc1-2	-73.2% (active)
C=C1CC[C@@H]2[C@](C)(COC(C)=O)[C@H](OC(C)=O)CC[C@@]2(C)[C@@H]1CC(Nc1ccc(S(=O)(=O)Nc2nccs2)cc1)C1=CCOC1=O (stereo not given in full)	-59.9% (active)
O=c1[nH]nnc2c1ncn2C1OC(CO)C(O)C1O (stereo not given)	40.1% (inactive)
Cc1cc(N(CCNc2ccnc3cc(Cl)ccc23)Cc2ccco2)nc(Cl)n1	-33.5% (active)
CCOC(=O)c1ccccc1-c1c2ccc(=[N+](C)C)cc-2oc2cc(N(C)C)ccc12	-17.9% (active)
CSc1nnc(-c2cc3c([nH]c4ccccc43)c(-c3cccc(O)c3)n2)n1-c1ccccc1	33.4% (inactive)
COc1cccc2cc(-c3nc(C4CCC(C(=O)O)CC4)n4ncnc(N)c34)[nH]c12 (stereo not given)	-22.3% (active)
